# From PubChem BioAssay (Tox21)
# Inconclusive results are not listed. Entries that show only a call come without a potency. Active and inactive are the calls of the source. Unless noted, calls come from the whole dose curve.
# Experiments:
# [1] = Nuclear factor erythroid 2-related factor 2/antioxidant responsive element (Nrf2/ARE) small molecule agonists: qHTS cell viability counter screen in human keratinocytes (AID 1919968; active = well fitted curve in the direction sought with a large enough effect in the repeat runs; an effect the other way counts as inactive or inconclusive; note: nearly all actives have a fitted effect of over 55% in size; note: potency is the fitted concentration of half-maximal effect)
# Outline: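 Viability counter-screen: KeratinoSens reporter cells, DMSO-delivered compounds, 23 h at 37 C, CellTiter-Fluor fluorescence.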
# [2] = molecular target: Gonadotropin-releasing hormone receptor (Homo sapiens) (UniProt P30968); assay: Human gonadotropin-releasing hormone receptor (GnRHR) small molecule agonists, calcium flux assay in GnRHR-HEK293 cells (AID 1920063); note: nearly all actives have a fitted effect of over 35% in size
# Outline: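 Tox21-format agonist screen using human GnRHR-expressing HEK293 cells and a fluorescent calcium dye; kinetic 3-min fluorescence reading after compound addition, 15-point concentration series run in triplicate.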
# [3] = molecular target: KiSS-1 receptor (Homo sapiens) (UniProt Q969F8); assay: Human kisspeptin (KISS1R) small molecule agonists, calcium flux assay in KISS1R-HEK293 cells (AID 1920064; active = well fitted curve in the direction sought with a large enough effect in the repeat runs; an effect the other way counts as inactive or inconclusive)
# Outline: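 Intracellular calcium mobilization in KISS1R-HEK293 cells was recorded by fluorescence (Ex/Em 480/540) for 3 min following compound addition to cells pre-loaded 1 h with calcium dye.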
# [4] = G protein-coupled receptor (GPCR) small molecule agonists, calcium flux assay: HEK293 wild type cell line counter screen (AID 1920065)
# Outline: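 In this agonist-mode screen, ATP is the positive control and DMSO the vehicle. Cells grow 18 h before a 1 h dye incubation at 37 C; signal is taken at Ex/Em 480/540 over 3 min.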
# [5] = p53 small molecule agonists, cell-based qHTS assay with human liver microsomes (AID 1963577);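 note: p53 response element beta-lactamase reporter cells with liver microsomes plus NADPH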
# Outline: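 HLM-supplemented p53RE-bla reporter assay: 16 h compound exposure at 37 C, microsomes and NADPH each 0.5 mg/mL final, read by fluorescence intensity.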
# [6] = p53 small molecule agonists, cell-based qHTS assay with human liver microsomes: qHTS cell viability counter screen (AID 1963579); note: nearly all actives have a fitted effect of over 45% in size
# Outline: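 Viability of p53RE-bla cells is measured as CellTiter-Glo luminescence following a 16 h, 37 C incubation with compound, liver microsomes from human donors and NADPH.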
# [7] = p53 small molecule agonists, cell-based qHTS assay with rat liver microsomes: qHTS cell viability counter screen (AID 1963580); note: nearly all actives have a fitted effect of over 45% in size
# Outline: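 HCT-116 p53RE-bla, 4,000 cells/well, 5 h pre-incubation; cpd + rat liver microsomes 0.5 mg/mL + NADPH 0.5 mg/mL (final); 16 h, 37 C; CellTiter-Glo, 30 min RT; luminescence.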
# [8] = p53 small molecule agonists, cell-based qHTS assay: qHTS cell viability counter screen (AID 1963581); note: nearly all actives have a fitted effect of over 45% in size
# Outline: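 Compounds are pinned onto HCT-116 p53RE-bla cells and left 16 h at 37 C. Following the reporter FRET read, ATP is quantified by CellTiter-Glo luminescence after 30 min at room temperature.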
# [9] = p53 small molecule agonists, cell-based qHTS assay (AID 1963582; active = well fitted activation curve with a large enough effect in the signal ratio in the repeat runs, not every such curve was filed as active; the % refers to the signal ratio)
# Outline: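 Agonist activity was scored from beta-lactamase FRET fluorescence in p53RE-bla cells treated 16 h at 37 C with compounds in DMSO, substrate incubation being 2 h at room temperature.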
# [10] = molecular target: 5-hydroxytryptamine receptor 2A (Homo sapiens) (UniProt P28223); assay: 5-hydroxytryptamine receptor 2A (HTR2A) small molecule antagonists, cell-based qHTS assay (AID 1963586); note: nearly all actives have a fitted effect of over 45% in size; note: potency is the fitted concentration of half-maximal effect
# Outline: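 Antagonist-mode intracellular calcium assay: DOI (4 nM) added after 5 min compound pre-incubation at room temperature to dye-loaded HTR2A-CHO cells. Fluorescence followed for 3 min, sampled every second.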
# [11] = molecular target: 5-hydroxytryptamine receptor 2A (Homo sapiens) (UniProt P28223); assay: 5-hydroxytryptamine receptor 2A (HTR2A) small molecule agonists, cell-based qHTS assay (AID 1963587); note: nearly all actives have a fitted effect of over 30% in size
# Outline: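 Kinetic calcium-flux fluorescence (2 min, 1 sec intervals) after compound addition in agonist mode. HTR2A-CHO cells were cultured 18 h, then dye-loaded 1 h at 37 C.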
# [12] = molecular target: Muscarinic acetylcholine receptor M1 (Homo sapiens) (UniProt P11229); assay: Cholinergic receptor muscarinic 1 (CHRM1) small molecule antagonists, cell-based qHTS assay (AID 1963588); note: nearly all actives have a fitted effect of over 40% in size; note: potency is the fitted concentration of half-maximal effect
# Outline: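 CHRM1-CHO calcium-flux assay, antagonist mode. Cells were seeded 18 h, dye-loaded 1 h at 37 C and given compound for 5 min at RT, then acetylcholine was added at 50nM. FDSS fluorescence was read 3 min; 15 concentrations, three runs.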
# [13] = molecular target: Muscarinic acetylcholine receptor M1 (Homo sapiens) (UniProt P11229); assay: Cholinergic receptor muscarinic 1 (CHRM1) small molecule agonists, cell-based qHTS assay (AID 1963589); note: nearly all actives have a fitted effect of over 35% in size
# Outline: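 Stable CHRM1-CHO cells (human receptor) were incubated 18 h, dye-loaded for 1 h at 37 C and exposed to test compounds for agonist activity, with calcium-dependent fluorescence followed kinetically.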
# [14] = cAMP Responsive Elements (CRE) small molecule antagonists, cell-based qHTS assay (AID 1963591; active = well fitted inhibition curve with a large enough effect in the signal ratio in the repeat runs, not every such curve was filed as active; the % refers to the signal ratio; note: potency is the fitted concentration of half-maximal effect)
# Outline: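 qHTS in CRE-bla HEK 293T cells: compound in DMSO, then 0.25 uM NKH477 (final), 3 h at 37 °C/5% CO2; beta-lactamase FRET read-out after 2 h substrate incubation.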
# [15] = molecular target: Beta-2 adrenergic receptor (Homo sapiens) (UniProt P07550); assay: Adrenergic beta2 receptor (ADRB2) small molecule antagonists, cell-based qHTS assay (AID 1963592); note: series mostly up to about 92 µM; nearly all actives have a fitted effect of over 50% in size
# Outline: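 Cells (CHO, stable ADRB2 overexpression) incubated 18-20hr at 37C; compounds added from DMSO; agonist mix (1nM isoproterenol, 100uM IBMX, 25uM Ro-20-1724) added; 0.5hr RT; d2-cAMP and anti-cAMP-cryptate added; 1hr RT; 665/615 nm read.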
# [16] = molecular target: Beta-2 adrenergic receptor (Homo sapiens) (UniProt P07550); assay: Adrenergic beta2 receptor (ADRB2) small molecule agonists, cell-based qHTS assay (AID 1963593); note: potency is the fitted concentration of half-maximal effect;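 for activation: CHO cells stably overexpressing human ADRB2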
# Outline: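 CHO cells stably over-expressing ADRB2 were plated overnight at 37C, then dosed with compounds plus a stimulation mix containing 100uM IBMX and 25uM Ro-20-1724 for 0.5hr at room temperature. cAMP was measured by HTRF competition, 1hr.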
# [17] = molecular target: D(2) dopamine receptor (Homo sapiens) (UniProt P14416); assay: Dopamine D2 receptor (DRD2) small molecule agonists, cell-based qHTS assay (AID 1963594); note: nearly all actives have a fitted effect of over 35% in size; note: potency is the fitted concentration of half-maximal effect
# Outline: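 cAMP accumulation in DRD2-HEK293 cells measured by HTRF after 1 h detection; compounds added 10 min before NKH477 (200nM […]) forskolin-analogue stimulation, 30 min at room temperature, with Ro20-1724 present at 0.1 mM final.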
# [18] = molecular target: D(2) dopamine receptor (Homo sapiens) (UniProt P14416); assay: Dopamine D2 receptor (DRD2) small molecule antagonists, cell-based qHTS assay (AID 1963595; active = well fitted inhibition curve with a large enough effect in the signal ratio in the repeat runs, with a control signal flat; the % refers to the signal ratio; note: potency is the fitted concentration of half-maximal effect)
# Outline: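 In this cell-based antagonist screen, compounds act for 10 min at room temperature before a 30 min challenge with 12 nM quinpirole and 200 nM NKH477. cAMP is quantified by HTRF competition in DRD2-HEK293 cells containing 0.1 mM Ro20-1724.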
# [19] = p53 small molecule agonists, cell-based qHTS assay with rat liver microsomes (AID 1963578)
# Outline: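 Quantitative HTS of the Tox21 10K library: p53RE-bla cells, rat liver microsomes plus NADPH at 0.5 mg/mL final each, 16 h at 37 C, beta-lactamase fluorescence detection.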
# [20] = cAMP Responsive Elements (CRE) small molecule agonists, cell-based qHTS assay (AID 1963590)
# Outline: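 FRET-based beta-lactamase readout (LiveBLAzer B/G, 2 h RT) quantified CRE activation in HEK 293T CRE-bla cells after 3 h treatment with DMSO-dissolved compounds.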
# Chain of KiSS-1 receptor (Homo sapiens) (Q969F8 whole entry, looked up): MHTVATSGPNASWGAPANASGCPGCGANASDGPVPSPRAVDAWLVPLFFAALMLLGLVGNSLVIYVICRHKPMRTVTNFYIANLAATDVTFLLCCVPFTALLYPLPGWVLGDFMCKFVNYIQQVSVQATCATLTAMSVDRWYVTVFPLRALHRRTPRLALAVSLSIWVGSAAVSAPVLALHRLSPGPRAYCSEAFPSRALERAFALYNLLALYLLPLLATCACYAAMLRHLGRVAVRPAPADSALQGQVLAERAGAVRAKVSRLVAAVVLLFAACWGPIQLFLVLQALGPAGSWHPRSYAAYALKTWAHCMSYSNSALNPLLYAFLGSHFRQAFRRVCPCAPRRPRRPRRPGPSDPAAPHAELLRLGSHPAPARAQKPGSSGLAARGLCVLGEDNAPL
# Chain of D(2) dopamine receptor (Homo sapiens) (P14416 whole entry, looked up): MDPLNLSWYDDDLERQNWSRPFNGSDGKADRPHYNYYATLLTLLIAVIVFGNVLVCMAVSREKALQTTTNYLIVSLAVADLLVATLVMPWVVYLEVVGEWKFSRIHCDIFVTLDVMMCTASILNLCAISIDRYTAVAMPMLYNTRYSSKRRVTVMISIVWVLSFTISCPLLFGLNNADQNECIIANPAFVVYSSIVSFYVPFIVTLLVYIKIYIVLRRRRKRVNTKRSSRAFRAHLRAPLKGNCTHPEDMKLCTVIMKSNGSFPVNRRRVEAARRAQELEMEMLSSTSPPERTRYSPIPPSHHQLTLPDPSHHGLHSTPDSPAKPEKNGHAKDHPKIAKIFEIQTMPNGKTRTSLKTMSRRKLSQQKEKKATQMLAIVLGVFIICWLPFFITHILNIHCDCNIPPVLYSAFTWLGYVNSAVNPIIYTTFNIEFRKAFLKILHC
# Chain of Gonadotropin-releasing hormone receptor (Homo sapiens) (P30968 whole entry, looked up): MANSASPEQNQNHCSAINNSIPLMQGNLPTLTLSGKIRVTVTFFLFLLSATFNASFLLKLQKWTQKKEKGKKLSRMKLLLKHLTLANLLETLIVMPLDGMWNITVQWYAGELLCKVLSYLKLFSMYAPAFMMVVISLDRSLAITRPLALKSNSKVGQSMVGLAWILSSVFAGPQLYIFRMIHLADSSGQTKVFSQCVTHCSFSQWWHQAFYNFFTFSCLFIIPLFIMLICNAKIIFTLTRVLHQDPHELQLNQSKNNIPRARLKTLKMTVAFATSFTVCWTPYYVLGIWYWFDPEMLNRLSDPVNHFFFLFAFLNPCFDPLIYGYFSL
# Chain of Muscarinic acetylcholine receptor M1 (Homo sapiens) (P11229 whole entry, looked up): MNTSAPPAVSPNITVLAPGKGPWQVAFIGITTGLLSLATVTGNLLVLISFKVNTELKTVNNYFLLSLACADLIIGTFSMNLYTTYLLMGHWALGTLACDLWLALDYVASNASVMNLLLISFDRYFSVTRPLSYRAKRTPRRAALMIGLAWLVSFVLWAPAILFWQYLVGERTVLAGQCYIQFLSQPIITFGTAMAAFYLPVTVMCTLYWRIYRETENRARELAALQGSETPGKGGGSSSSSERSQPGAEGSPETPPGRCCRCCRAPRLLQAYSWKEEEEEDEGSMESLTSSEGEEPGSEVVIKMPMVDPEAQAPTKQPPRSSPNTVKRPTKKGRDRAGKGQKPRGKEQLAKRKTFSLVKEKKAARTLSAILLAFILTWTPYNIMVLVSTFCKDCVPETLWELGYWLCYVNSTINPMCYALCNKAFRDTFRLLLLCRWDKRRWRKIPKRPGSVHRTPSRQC
# Chain of 5-hydroxytryptamine receptor 2A (Homo sapiens) (P28223 whole entry, looked up): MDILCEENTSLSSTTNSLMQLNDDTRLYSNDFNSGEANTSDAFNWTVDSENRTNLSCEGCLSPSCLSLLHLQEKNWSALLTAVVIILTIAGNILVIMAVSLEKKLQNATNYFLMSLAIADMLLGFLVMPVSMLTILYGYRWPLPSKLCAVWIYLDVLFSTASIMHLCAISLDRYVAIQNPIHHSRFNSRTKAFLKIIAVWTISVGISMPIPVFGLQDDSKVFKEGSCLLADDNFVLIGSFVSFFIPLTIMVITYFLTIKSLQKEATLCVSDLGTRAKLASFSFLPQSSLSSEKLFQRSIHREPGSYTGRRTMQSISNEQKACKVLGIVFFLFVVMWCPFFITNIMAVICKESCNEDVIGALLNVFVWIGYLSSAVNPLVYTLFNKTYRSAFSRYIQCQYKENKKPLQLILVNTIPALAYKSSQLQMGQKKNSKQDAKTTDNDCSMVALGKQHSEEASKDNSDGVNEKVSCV
# Chain of Beta-2 adrenergic receptor (Homo sapiens) (P07550 whole entry, looked up): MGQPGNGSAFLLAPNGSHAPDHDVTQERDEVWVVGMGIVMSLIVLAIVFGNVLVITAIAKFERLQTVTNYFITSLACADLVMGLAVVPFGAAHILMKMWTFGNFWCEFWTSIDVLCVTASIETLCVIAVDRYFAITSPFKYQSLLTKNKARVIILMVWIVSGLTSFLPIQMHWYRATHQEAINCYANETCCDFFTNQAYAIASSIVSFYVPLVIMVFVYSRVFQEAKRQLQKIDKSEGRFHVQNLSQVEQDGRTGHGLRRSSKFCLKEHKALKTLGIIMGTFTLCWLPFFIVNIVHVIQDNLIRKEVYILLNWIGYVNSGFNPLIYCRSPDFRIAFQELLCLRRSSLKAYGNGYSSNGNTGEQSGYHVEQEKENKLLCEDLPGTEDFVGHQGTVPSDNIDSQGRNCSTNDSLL
Structure (SMILES),Potency [1],Potency [2],Potency [3],Potency [4],Potency [5],Potency [6],Potency [7],Potency [8],Potency [9],Potency [10],Potency [11],Potency [12],Potency [13],Potency [14],Potency [15],Potency [16],Potency [17],Potency [18],Potency [19],Potency [20]
CCOC(=O)COc1ccc(Cl)cc1Cl,inactive,inactive,inactive,inactive,inactive,inactive,inactive,inactive,inactive,inactive,inactive,inactive,inactive,inactive,inactive,inactive,inactive,,,
CC(C)NCC(O)c1ccccc1Cl (stereo unspecified),inactive,inactive,inactive,inactive,inactive,inactive,inactive,inactive,inactive,,,,,inactive,,668 nM (active),inactive,inactive,,
CO/C=C(/C(=O)OC)c1ccccc1Oc1cc(Oc2ccccc2C#N)ncn1,6110 nM (active),inactive,inactive,inactive,inactive,,,,,,inactive,,inactive,,,,,,,
CCOCCOC(C)=O,inactive,inactive,inactive,inactive,,,,,inactive,,inactive,,inactive,12800 nM (active),,,inactive,,inactive,inactive
CC(C)Oc1cccc(NC(=O)c2ccccc2C(F)(F)F)c1,inactive,inactive,inactive,inactive,,inactive,,,inactive,,inactive,11.9 nM (active),,,,,inactive,,inactive,
CN1C[C@@H](NS(=O)(=O)N(C)C)C[C@@H]2c3cccc4c3c(cn4C)C[C@H]21,inactive,inactive,inactive,inactive,inactive,inactive,inactive,,,130 nM (active),inactive,inactive,inactive,,inactive,,3760 nM (active),1190 nM (active),,inactive
C=CC(=C)C,inactive,inactive,inactive,inactive,,inactive,inactive,inactive,inactive,inactive,,inactive,inactive,,inactive,,inactive,inactive,inactive,inactive
[C-]1=CC=CC1.[Cl][Zr+2][Cl].c1cc[cH-]c1,inactive,inactive,inactive,inactive,,inactive,inactive,inactive,,inactive,inactive,,inactive,inactive,inactive,,inactive,inactive,,inactive
Cc1cc(C)c(C2=C(OC(=O)CC(C)(C)C)C3(CCCC3)OC2=O)c(C)c1,inactive,inactive,inactive,inactive,,inactive,inactive,inactive,,inactive,inactive,inactive,inactive,inactive,inactive,inactive,inactive,inactive,,inactive
CCCOc1nn(C(=O)NS(=O)(=O)c2ccccc2C(=O)OC)c(=O)n1C,inactive,inactive,inactive,inactive,,inactive,,inactive,inactive,,inactive,inactive,inactive,inactive,inactive,inactive,inactive,inactive,inactive,inactive
O=C(Nc1ccc(F)cc1F)c1cccnc1Oc1cccc(C(F)(F)F)c1,inactive,inactive,inactive,inactive,,inactive,inactive,inactive,,inactive,inactive,inactive,inactive,,inactive,,inactive,inactive,,
CCOP(O)OCC,inactive,inactive,inactive,inactive,,inactive,inactive,inactive,,inactive,inactive,inactive,inactive,inactive,inactive,inactive,inactive,inactive,,inactive
c1cncc([C@@H]2CCCCN2)c1,inactive,inactive,inactive,inactive,inactive,inactive,,inactive,,inactive,,inactive,inactive,inactive,inactive,,inactive,inactive,,inactive
C[C@]12Cc3cn[nH]c3C[C@@H]1CC[C@@H]1[C@@H]2CC[C@@]2(C)[C@H]1CC[C@]2(C)O,29800 nM (active),inactive,inactive,inactive,,inactive,inactive,inactive,inactive,,,,,,inactive,,inactive,,inactive,
Clc1cc(Cl)c(Cl)c(Cl)c1,inactive,inactive,inactive,inactive,,inactive,inactive,inactive,,inactive,inactive,inactive,inactive,inactive,inactive,,inactive,inactive,,inactive
NC(=S)C(N)=S,inactive,inactive,inactive,inactive,,inactive,,inactive,inactive,inactive,inactive,,inactive,inactive,inactive,,inactive,inactive,inactive,
CCSC(=O)N(CC)C1CCCCC1,inactive,inactive,inactive,inactive,,inactive,inactive,inactive,,inactive,inactive,inactive,inactive,inactive,inactive,,inactive,inactive,,inactive
COc1cccc(C(=O)NN(C(=O)c2cc(C)cc(C)c2)C(C)(C)C)c1C,inactive,inactive,inactive,inactive,,inactive,inactive,inactive,inactive,inactive,inactive,,inactive,,inactive,,,inactive,inactive,
CCCN,inactive,inactive,inactive,inactive,,inactive,inactive,inactive,,inactive,inactive,inactive,inactive,,inactive,inactive,inactive,,,inactive
